{"source": "the antibiotic and cytotoxicity screens of Wong et al. (2023)", "note": "Hit rate of the full screen: of about 39,000 compounds, about 3,300 (8.5%) were called active. Shown is part of a subset that was picked to be rich in actives."}
{"tested_on": "HepG2", "experiment": "cytotoxicity call (relative viability < 0.9)", "settings": "10 µM"}
{"compound": "C[C@@H]1CN([C@H](C)CO)C(=O)c2cccc(NS(C)(=O)=O)c2O[C@@H]1CN(C)Cc1ccc2c(c1)OCO2", "cytotoxicity call": "inactive"}
{"compound": "COc1ccc2c3c([nH]c2c1)[C@@H](CO)N(CC1CCCC1)C[C@]13CCN(CC1)C(=O)c1ccc(cc1)F", "cytotoxicity call": "inactive"}
{"compound": "[N-]=[N+]=NCc1ccccc1C[C@]1(C(=O)NC[C@@H](O)CO)N=C(c2ccc(OCCCO)cc2)O[C@H]1c1ccccc1", "cytotoxicity call": "inactive"}
{"compound": "CNC(=O)C[C@@H]1CC[C@H]2[C@@H](COC[C@H](O)CN2C(=O)c2ccc3c(c2)OCO3)O1", "cytotoxicity call": "inactive"}
{"compound": "C[C@H](CO)N1C[C@H](C)[C@@H](CN(C)CC2CCCCC2)Oc2ccc(NC(=O)Nc3cccc4ccccc34)cc2C1=O", "cytotoxicity call": "inactive"}
{"compound": "C[C@H](CO)N1C[C@H](C)[C@H](CN(C)Cc2ccc(C(=O)Nc3ccccc3N)cc2)Oc2ccc(NC(=O)Cc3cn(C)c4ccccc34)cc2CC1=O", "cytotoxicity call": "active"}
{"compound": "C[C@@H]1CCCCO[C@H](CN(C)S(=O)(=O)c2ccccc2)[C@H](C)CN([C@@H](C)CO)C(=O)c2cc(NS(=O)(=O)c3ccc(Cl)cc3)ccc2O1", "cytotoxicity call": "inactive"}
{"compound": "Cc1cc(Cn2c(=O)n(Cc3cnc(C)s3)c(=O)c3cc(S(=O)(=O)NC4(C)CC4)ccc32)n(C)n1", "cytotoxicity call": "inactive"}
{"compound": "C[C@H]1CN([C@@H](C)CO)C(=O)c2cc(Br)cnc2O[C@@H]1CN(C)C(=O)Nc1ccc(F)cc1", "cytotoxicity call": "inactive"}
{"compound": "C[C@@H]1CN([C@H](C)CO)C(=O)Cc2cc(NC(=O)Nc3cccc4ccccc34)ccc2O[C@@H]1CN(C)C(=O)NC1CCCCC1", "cytotoxicity call": "inactive"}
{"compound": "C[C@@H]1CCCCO[C@H](CN(C)Cc2ccc(C(F)(F)F)cc2)[C@H](C)CN([C@H](C)CO)C(=O)c2cc(NS(=O)(=O)c3ccccc3)ccc2O1", "cytotoxicity call": "inactive"}
{"compound": "CCCCC(=O)OC1(C(=O)CO)C(C)CC2C3CCC4=CC(=O)C=CC4(C)C3(F)C(O)CC21C", "note": "(configuration not stated)", "cytotoxicity call": "inactive"}
{"compound": "COc1ccc2c3c(n(c2c1)C)[C@H](CO)N(C[C@]13CCN(CC1)C(=O)CC1CC1)C(=O)CN1CCOCC1", "cytotoxicity call": "inactive"}
{"compound": "COc1ccc(CN(C)C[C@@H]2OCCCC[C@@H](C)Oc3ccc(NC(=O)c4ccncc4)cc3C(=O)N([C@@H](C)CO)C[C@H]2C)cc1", "cytotoxicity call": "inactive"}
{"compound": "COc1ccc(S(=O)(=O)N(C)C[C@@H]2Oc3ccc(NS(=O)(=O)c4ccccc4)cc3CC(=O)N([C@@H](C)CO)C[C@H]2C)cc1", "cytotoxicity call": "active"}
{"compound": "C[C@@H]1CN([C@H](C)CO)C(=O)Cc2cc(NC(=O)Cn3cnnn3)ccc2O[C@@H]1CN(C)Cc1ccc(C(=O)Nc2ccccc2N)cc1", "cytotoxicity call": "inactive"}
{"compound": "COc1ccc(NC(=O)Nc2ccc3c(c2)CC(=O)N([C@@H](C)CO)C[C@@H](C)[C@@H](CN(C)CC2CCCCC2)O3)cc1", "cytotoxicity call": "inactive"}
{"compound": "C[C@H](CO)N1C[C@H](C)[C@@H](CN(C)Cc2ccc(C(=O)Nc3ccccc3N)cc2)OCc2cnnn2CCCC1=O", "cytotoxicity call": "inactive"}
{"compound": "C[C@@H]1CN([C@@H](C)CO)C(=O)c2c(c3ccccc3n2C)-c2ccccc2CO[C@@H]1CN(C)S(=O)(=O)c1ccc(Cl)cc1", "cytotoxicity call": "inactive"}
{"compound": "C[C@H](CO)N1C[C@H](C)[C@H](CN(C)S(C)(=O)=O)Oc2ccc(NC(=O)CCCCCC(=O)Nc3ccccc3N)cc2CC1=O", "cytotoxicity call": "inactive"}
{"compound": "C[C@@H]1CN([C@@H](C)CO)C(=O)c2cccc(NC(=O)Nc3ccc(C(F)(F)F)cc3)c2O[C@H]1CN(C)Cc1ccc(C(=O)Nc2ccccc2N)cc1", "cytotoxicity call": "active"}
{"compound": "C[C@@H](Oc1cc(-n2cnc3ccc(CN4CCN(C)CC4)cc32)sc1C(N)=O)c1ccccc1C(F)(F)F", "cytotoxicity call": "active"}
{"compound": "O=C(C[C@@H]1C[C@H]2c3cc(NC(=O)NC4CCCC4)ccc3O[C@H]2[C@H](CO)O1)NCc1ccc(Oc2ccccc2)cc1", "cytotoxicity call": "inactive"}
{"compound": "C[C@@H]1CN([C@@H](C)CO)C(=O)c2cc(NS(=O)(=O)c3ccccc3)ccc2O[C@@H](C)CCCCO[C@@H]1CN(C)Cc1ccccc1", "cytotoxicity call": "inactive"}
{"compound": "CC(C)=CCC[C@](C)(O[C@@H]1O[C@H](CO[C@@H]2OC[C@@H](O)[C@H](O)[C@H]2O)[C@@H](O)[C@H](O)[C@H]1O)[C@H]1CC[C@]2(C)[C@@H]1[C@H](O)C[C@@H]1[C@@]3(C)CC[C@H](O[C@@H]4O[C@H](CO)[C@@H](O)[C@H](O)[C@H]4O)C(C)(C)[C@@H]3CC[C@]12C", "cytotoxicity call": "inactive"}
{"compound": "COc1ccc(S(=O)(=O)N(C)C[C@H]2Oc3ccc(NS(=O)(=O)c4cn(C)cn4)cc3CC(=O)N([C@H](C)CO)C[C@H]2C)cc1", "cytotoxicity call": "inactive"}
{"compound": "C[C@@H]1CCCCO[C@H](CN(C)CC2CCCCC2)[C@H](C)CN([C@@H](C)CO)C(=O)c2cc(NC(=O)NC3CCCCC3)ccc2O1", "cytotoxicity call": "inactive"}
{"compound": "O=C1Nc2ccc(I)cc2C1=Cc1cc(Br)c(O)c(Br)c1", "cytotoxicity call": "active"}
{"compound": "Cc1noc(C)c1S(=O)(=O)Nc1cccc2c1O[C@@H](CN(C)Cc1ccc3c(c1)OCO3)[C@@H](C)CN([C@H](C)CO)C2=O", "cytotoxicity call": "inactive"}
{"compound": "C=CCOC(=O)[C@@H]1[C@H]2C(=O)O[C@H](c3ccccc3)[C@H](c3ccccc3)N2[C@H](c2ccc(OCCOC(=O)[C@H]3C[C@H]4C(=O)N5CCC[C@H]5C(=O)N4[C@H]3c3cccc(OCCO)c3)cc2)[C@@]12C(=O)Nc1ccc(I)cc12", "cytotoxicity call": "inactive"}
{"compound": "C=C/C=C/[C@@H]1C(=C)CN([C@@H](Cc2ccccc2)C(=O)OC)[C@H]1[C@@H](O)CCn1cc(-c2ccc(C(=O)NO)s2)nn1", "cytotoxicity call": "inactive"}
{"compound": "COCC(=O)Nc1ccc2c(c1)[C@@H]1C[C@@H](CC(=O)N3CCOCC3)O[C@H](CO)[C@@H]1O2", "cytotoxicity call": "inactive"}
{"compound": "COc1ccc(-c2coc3cc(OC)ccc3c2=O)c(O)c1", "cytotoxicity call": "inactive"}
{"compound": "CCOC(=O)c1cc2c(c(-c3cccc(Br)c3)n1)[C@@H](CCOC)N([S@](=O)C(C)(C)C)C2", "cytotoxicity call": "inactive"}
{"compound": "COc1ccc(S(=O)(=O)Nc2cccc3c2O[C@@H](CN(C)S(=O)(=O)c2ccccc2)[C@H](C)CN([C@H](C)CO)C3=O)cc1", "cytotoxicity call": "inactive"}
{"compound": "COc1ccc(CCNC(=O)[C@@]2(Cc3ccccc3I)c3ccccc3C(=O)N(C3CCCCC3)[C@H]2c2ccc(CO)cc2)cc1", "cytotoxicity call": "inactive"}
{"compound": "C[C@H]1CN([C@@H](C)CO)C(=O)Cc2cc(NC(=O)C3CCCCC3)ccc2O[C@@H]1CN(C)Cc1ccc(C(F)(F)F)cc1", "cytotoxicity call": "active"}
{"compound": "Cc1ccc(S(=O)(=O)Nc2ccc3c(c2)C(=O)N([C@H](C)CO)C[C@H](C)[C@H](CN(C)S(=O)(=O)c2ccc(F)cc2)OCCCC[C@H](C)O3)cc1", "cytotoxicity call": "inactive"}
{"compound": "C[C@@H]1CN([C@@H](C)CO)C(=O)c2cccc(NS(=O)(=O)c3ccccc3)c2O[C@@H]1CN(C)S(C)(=O)=O", "cytotoxicity call": "inactive"}
{"compound": "O=C(C[C@@H]1C=C[C@H](NC(=O)C2CC2)[C@H](CO)O1)NCCCN1CCOCC1", "cytotoxicity call": "inactive"}
{"compound": "C[C@@H]1CN([C@@H](C)CO)C(=O)c2cc(NC(=O)C3CCCCC3)ccc2O[C@@H](C)CCCCO[C@@H]1CN(C)Cc1ccc(Cl)c(Cl)c1", "cytotoxicity call": "inactive"}
{"compound": "C[C@@H]1CN([C@@H](C)CO)C(=O)c2cc(NC(=O)Cc3ccccc3)ccc2O[C@H]1CN(C)Cc1ccc(C(=O)Nc2ccccc2N)cc1", "cytotoxicity call": "inactive"}
{"compound": "C[C@@H]1CN([C@@H](C)CO)C(=O)c2cc(NC(=O)Cc3cn(C)c4ccccc34)ccc2O[C@@H]1CN(C)C(=O)Nc1cccc2ccccc12", "cytotoxicity call": "active"}
{"compound": "COc1cccc(NC(=O)N(C)C[C@H]2Oc3cc(C#CC4(O)CCCC4)ccc3S(=O)(=O)N([C@H](C)CO)C[C@@H]2C)c1", "cytotoxicity call": "inactive"}
{"compound": "C[C@@H]1CN([C@H](C)CO)C(=O)c2cc(NC(=O)Cc3ccccc3)ccc2O[C@@H](C)CCCCO[C@@H]1CN(C)Cc1ccncc1", "cytotoxicity call": "inactive"}
{"compound": "COC(=O)c1cc(=O)n2ccccc2c1C#N", "cytotoxicity call": "inactive"}
{"compound": "C[C@H](CO)N1C[C@H](C)[C@H](CN(C)Cc2ccccc2)Oc2ccc(NC(=O)Nc3cccc4ccccc34)cc2C1=O", "cytotoxicity call": "inactive"}
{"compound": "Cc1ccc(S(=O)(=O)N(C)C[C@H]2Oc3c(NS(=O)(=O)c4ccc(F)cc4)cccc3C(=O)N([C@H](C)CO)C[C@@H]2C)cc1", "cytotoxicity call": "inactive"}
{"compound": "CCOC(=O)Cn1cc(F)c(=O)[nH]c1=O", "cytotoxicity call": "inactive"}
{"compound": "Cc1noc(C)c1NC(=O)Nc1ccc2c(c1)C(=O)N([C@@H](C)CO)C[C@@H](C)[C@H](CN(C)C(=O)c1ccccc1)OCCCC[C@@H](C)O2", "cytotoxicity call": "inactive"}
{"compound": "CN1CCC(=C2c3ccccc3Sc3ccccc32)CC1.O=C(O)C=CC(=O)O", "cytotoxicity call": "active"}
{"compound": "CS(=O)(=O)Nc1ccc2c(c1)[C@H]1C[C@@H](CC(=O)NCc3ccc(-c4ccccc4)cc3)O[C@@H](CO)[C@H]1O2", "cytotoxicity call": "inactive"}
{"compound": "CC(C)NC(=O)c1cccc2cccc(Sc3ccccc3)c12", "cytotoxicity call": "inactive"}
{"compound": "COCC(=O)N1C[C@@H](C)[C@H](OC)CN(C)C(=O)c2cc(NC(=O)c3ccc(F)cc3)ccc2OC[C@@H]1C", "cytotoxicity call": "inactive"}
{"compound": "COc1ccc(S(=O)(=O)N(C)C[C@@H]2Oc3ccc(NC(=O)Nc4cccc5ccccc45)cc3C(=O)N([C@H](C)CO)C[C@@H]2C)cc1", "cytotoxicity call": "inactive"}
{"compound": "C[C@H](CO)N1C[C@H](C)[C@H](CN(C)Cc2ccc(Oc3ccccc3)cc2)Oc2ccc(NC(=O)Cc3cn(C)c4ccccc34)cc2C1=O", "cytotoxicity call": "active"}
{"compound": "COc1c(OCCCN2CCOCC2)ccc2c1N=C(NC(=O)c1cnc(N)nc1)N1CCN=C21", "cytotoxicity call": "inactive"}
{"compound": "C[C@@H]1CN([C@H](C)CO)S(=O)(=O)c2ccc(-c3cccc(C#N)c3)cc2O[C@H]1CN(C)C(=O)c1cccnc1", "cytotoxicity call": "inactive"}
{"compound": "C[C@H](CO)N1C[C@H](C)[C@H](CN(C)C(=O)Nc2ccc(C(F)(F)F)cc2)Oc2ccc(NC(=O)Cc3ccccc3)cc2C1=O", "cytotoxicity call": "active"}
{"compound": "CN1CCN(C(=O)C[C@H]2CC[C@H](NC(=O)Cc3ccccn3)[C@@H](CO)O2)CC1", "cytotoxicity call": "inactive"}
{"compound": "COc1ccc(S(=O)(=O)N(C)C[C@@H]2Oc3c(NC(=O)Nc4cccc5ccccc45)cccc3C(=O)N([C@@H](C)CO)C[C@H]2C)cc1F", "cytotoxicity call": "inactive"}
{"compound": "C[C@H]1CN([C@@H](C)CO)C(=O)Cc2cc(NC(=O)CCN3CCOCC3)ccc2O[C@H]1CN(C)S(=O)(=O)c1ccc(Cl)cc1", "cytotoxicity call": "inactive"}
